Results as given in PubChem BioAssay (Tox21).
Records with an inconclusive call do not appear. Activity calls are given as the source filed them. Unless noted, calls come from the whole dose curve; as a rule, active = well fitted curve in the direction sought with a large enough effect in the repeat runs; inconclusive = weak or mixed curves; inactive = no such curve, though single readings can be large; an effect the other way counts as inactive or inconclusive.

Key:
[1] = A CellTox Green Cytotoxicity Assay to monitor cytotoxicity in HEK293 cells - 32 hour (AID 1224881); note: nearly all actives have a fitted effect of over 40% in size
Summary of the method: (§1)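 Fluorescence from a DNA-binding dye excluded by viable cells was measured repeatedly in the same HEK293 wells (600 cells/well) during continuous compound exposure at 37 C. Each assay gives one read point: 0, 8, 16, 24, 32 or 40 h.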

[2] = A CellTox Green Cytotoxicity Assay to monitor cytotoxicity in HepG2 cells - 0 hour (AID 1224882); note: nearly all actives have a fitted effect of over 35% in size
Summary of the method: (§2)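 Real-time cytotoxicity: fluorescence of a cell-impermeant cyanine dye binding DNA of dead HepG2 cells, measured repeatedly (0–40 h) during compound exposure at 37 C. Cells seeded 600/well with reagent, dosed after 5 h.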

[3] = A CellTox Green Cytotoxicity Assay to monitor cytotoxicity in HepG2 cells - 32 hour (AID 1224883); note: nearly all actives have a fitted effect of over 50% in size
Summary of the method: as §2

[4] = A CellTox Green Cytotoxicity Assay to monitor cytotoxicity in HEK293 cells - 8 hour (AID 1224884); note: nearly all actives have a fitted effect of over 35% in size
Summary of the method: as §1

[5] = qHTS RealTime-Glo MT Cell Viability Assay in HepG2 cells - 16 hour (AID 1224885); note: nearly all actives have a fitted effect of over 50% in size
Summary of the method: (§3)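 Luminescence read-out: viable HepG2 cells reduce a prosubstrate to a NanoLuc substrate, giving a signal proportional to live cell number. Reads taken at 0, 8, 16, 24, 32 and 40 h of compound exposure at 37 C.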

[6] = qHTS RealTime-Glo MT Cell Viability Assay in HEK293 cells - 24 hour (AID 1224886); note: top concentration of the series differs between compounds; nearly all actives have a fitted effect of over 50% in size
Summary of the method: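 Nonlytic real-time viability readout: viable cells convert prosubstrate to NanoLuc substrate, giving luminescence proportional to live cell number. HEK293, 600 cells/well, compound added after 5 h, continuous culture at 37 C.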

[7] = qHTS RealTime-Glo MT Cell Viability Assay in HEK293 cells - 8 hour (AID 1224887); note: top concentration of the series differs between compounds; nearly all actives have a fitted effect of over 50% in size
Summary of the method: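 Luminescence, which tracks viable cell number through reduction of the prosubstrate to a NanoLuc substrate, was read over continuous 37 C culture. Cells (600/well) were premixed with reagent and rested 5 h before 23 nL of compound in DMSO was pinned.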

[8] = A CellTox Green Cytotoxicity Assay to monitor cytotoxicity in HEK293 cells - 16 hour (AID 1224888); note: nearly all actives have a fitted effect of over 35% in size
Summary of the method: as §1

[9] = qHTS RealTime-Glo MT Cell Viability Assay in HepG2 cells - 0 hour (AID 1224889); note: nearly all actives have a fitted effect of over 50% in size
Summary of the method: as §3

[10] = A CellTox Green Cytotoxicity Assay to monitor cytotoxicity in HepG2 cells - 8 hour (AID 1224890); note: nearly all actives have a fitted effect of over 45% in size
Summary of the method: as §2

[11] = qHTS assay to identify small molecule antagonists of the estrogen receptor alpha (ER-alpha) signaling pathway using the BG1 cell line in the presence of 0.1 nM 17-beta-estradiol - cell viability counter screen (AID 1259241); note: nearly all actives have a fitted effect of over 40% in size
Summary of the method: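 The cell line endogenously expresses full-length ER-alpha and carries four EREs driving luciferase. Cells are cultured 5 days hormone-free, treated 22 hr with compounds and 0.1 nM estradiol, then viability is read by fluorescence.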

[12] = target: Androgen receptor (Homo sapiens) (UniProt P10275); test: qHTS assay to identify small molecule antagonists of the androgen receptor (AR) signaling pathway using the MDA cell line in the presence of 0.5 nM R1881 (AID 1259243); note: nearly all actives have a fitted effect of over 50% in size
Sequence of Androgen receptor (Homo sapiens) (P10275 whole entry, looked up): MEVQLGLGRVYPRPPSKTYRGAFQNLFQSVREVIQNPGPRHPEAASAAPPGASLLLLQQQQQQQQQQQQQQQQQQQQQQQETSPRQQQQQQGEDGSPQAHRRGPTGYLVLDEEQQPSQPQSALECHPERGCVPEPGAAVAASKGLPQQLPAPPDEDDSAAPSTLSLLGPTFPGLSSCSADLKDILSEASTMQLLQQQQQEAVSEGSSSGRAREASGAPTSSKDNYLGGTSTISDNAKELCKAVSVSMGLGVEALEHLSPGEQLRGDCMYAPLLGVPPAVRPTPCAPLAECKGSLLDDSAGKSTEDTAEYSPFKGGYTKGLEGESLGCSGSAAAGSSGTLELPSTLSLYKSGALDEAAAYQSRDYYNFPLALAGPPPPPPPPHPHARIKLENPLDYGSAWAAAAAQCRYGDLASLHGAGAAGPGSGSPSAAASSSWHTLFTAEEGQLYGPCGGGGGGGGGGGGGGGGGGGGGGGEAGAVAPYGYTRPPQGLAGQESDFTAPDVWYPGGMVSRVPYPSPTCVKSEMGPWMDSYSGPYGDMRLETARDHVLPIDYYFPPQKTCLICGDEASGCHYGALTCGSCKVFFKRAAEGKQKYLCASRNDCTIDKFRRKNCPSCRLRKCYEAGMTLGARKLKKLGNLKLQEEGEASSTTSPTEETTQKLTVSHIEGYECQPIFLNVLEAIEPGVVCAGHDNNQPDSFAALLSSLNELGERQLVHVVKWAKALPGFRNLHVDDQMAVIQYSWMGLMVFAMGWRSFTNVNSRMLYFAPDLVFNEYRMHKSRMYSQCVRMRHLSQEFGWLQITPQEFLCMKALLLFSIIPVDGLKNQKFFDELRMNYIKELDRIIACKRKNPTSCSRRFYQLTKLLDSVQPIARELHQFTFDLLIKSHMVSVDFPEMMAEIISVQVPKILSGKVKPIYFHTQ
Summary of the method: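 Luminescent reporter readout (ONE-Glo, 30 min, room temperature) after 16 hr co-treatment of MDA-kb2 cells with test compounds and 0.5 nM R1881 final, at 37C without CO2. The MMTV-driven luciferase responds to both AR and GR.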

[13] = target: Estrogen receptor (Homo sapiens) (UniProt P03372); test: qHTS assay to identify small molecule antagonists of the estrogen receptor alpha (ER-alpha) signaling pathway using the BG1 cell line in the presence of 0.1 nM 17-beta-estradiol (AID 1259244); note: nearly all actives have a fitted effect of over 50% in size
Sequence of Estrogen receptor (Homo sapiens) (P03372 whole entry, looked up): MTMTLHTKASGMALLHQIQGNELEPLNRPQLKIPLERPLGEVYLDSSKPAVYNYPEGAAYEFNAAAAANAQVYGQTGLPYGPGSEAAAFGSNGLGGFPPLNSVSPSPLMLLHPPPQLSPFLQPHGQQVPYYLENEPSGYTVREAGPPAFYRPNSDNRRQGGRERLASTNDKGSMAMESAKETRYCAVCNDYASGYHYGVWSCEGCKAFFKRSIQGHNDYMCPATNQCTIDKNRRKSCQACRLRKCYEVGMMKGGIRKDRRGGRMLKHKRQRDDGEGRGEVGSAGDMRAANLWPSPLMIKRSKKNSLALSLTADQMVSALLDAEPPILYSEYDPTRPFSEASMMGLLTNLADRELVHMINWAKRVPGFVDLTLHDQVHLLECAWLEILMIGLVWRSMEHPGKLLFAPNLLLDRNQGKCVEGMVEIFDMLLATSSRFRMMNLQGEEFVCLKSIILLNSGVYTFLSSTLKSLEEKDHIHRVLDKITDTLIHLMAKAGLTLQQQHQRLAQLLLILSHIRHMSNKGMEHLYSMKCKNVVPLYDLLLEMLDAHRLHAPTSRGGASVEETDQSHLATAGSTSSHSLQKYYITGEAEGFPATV
Summary of the method: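 Luciferase luminescence (ONE-Glo, 30 min at room temperature) was read after 22 hr at 37C exposure to compounds plus 17beta-estradiol at 0.1 nM final. Cells were VM7Luc4E2 with endogenous ER-alpha and an ERE-driven luciferase, pre-cultured 5 days in hormone-depleted medium.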

[14] = qHTS assay to identify small molecule HDAC inhibitors (AID 1259364); note: top concentration of the series differs between compounds; nearly all actives have a fitted effect of over 45% in size
Summary of the method: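 Luminescence read after 30 min room-temperature HDAC-Glo incubation measures cellular class I/II HDAC activity. Compounds were applied for 2 hr at 37 C to HCT-116 wild-type cells seeded the day before.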

[15] = qHTS assay to identify small molecule HDAC inhibitors - cell viability counter screen (AID 1259365)
Summary of the method: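 Viability readout: CellTiter-Glo luminescence. Wild-type HCT-116 cells, 2hr compound treatment following overnight attachment at 37 C.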

[16] = qHTS assay to identify small molecule agonists of the sonic hedgehog signaling (Shh) pathway - cell viability counter screen (AID 1259366); note: nearly all actives have a fitted effect of over 50% in size
Summary of the method: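 Viability measured fluorometrically (CellTiter-Fluor, 1hr, 37C) in 3T3 Gli1-Luc reporter cells after 23hr compound exposure within a 24hr incubation at 37C/5% CO2.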

[17] = qHTS assay to identify small molecule antagonists of the sonic hedgehog signaling (Shh) pathway - cell viability counter screen (AID 1259367); note: nearly all actives have a fitted effect of over 55% in size
Summary of the method: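 Fluorescence read-out (CellTiter-Fluor, 1 hr at 37C) taken after 23 hr compound treatment of 3T3 Gli1-Luc cells stimulated with conditioned medium. Cells were seeded at 2,000 per well and pre-incubated 4 hr.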

[18] = qHTS assay to identify small molecule agonists of the sonic hedgehog signaling (Shh) pathway (AID 1259368; calls by dose curve;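 note: NIH/3T3-derived 3T3Gli1-Luc cells carrying a stable Gli1-driven firefly luciferase reporter; series mostly up to about 92 µM; nearly all actives have a fitted effect of over 15% in size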)
Summary of the method: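 Luminescence was read after 30 min at room temperature with luciferase reagent. Before that, 3T3Gli1-Luc cells (NIH/3T3 clone, stable Gli1-Luc reporter; 2,000/well) were exposed to compounds for 24 hr at 37C, 5% CO2, compounds being added 4 hr post-plating.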

[19] = qHTS assay to identify small molecule phospholipidosis (PLD) inducers (AID 1259344; active = well fitted curve in the direction sought with a large enough effect; an effect the other way counts as inactive or inconclusive)
Summary of the method: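 Read-out is LipidTOX Red fluorescence (ex 595/em 615) imaged in HepG2 cells after 24 h compound exposure at 37 C, with Hoechst nuclear counterstain (ex 352/em 461) allowing per-cell normalisation.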

[20] = qHTS assay to identify small molecule antagonists of the androgen receptor (AR) signaling pathway using the MDA cell line in the presence of 0.5 nM R1881 - cell viability counter screen (AID 1259242); note: nearly all actives have a fitted effect of over 45% in size
Summary of the method: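 Live-cell protease activity was measured by CellTiter-Fluor fluorescence after 30 min. Before that, MDA-kb2 MMTV-luciferase cells had 16 hr at 37C without CO2, exposed to test compounds and 0.5 nM R1881 final.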

Measured: Potency

O=C(OCc1ccccc1)C(=O)OCc1ccccc1
inactive: [1] | [2] | [3] | [4] | [5] | [6] | [7] | [8] | [9] | [10] | [11] | [12] | [13] | [14] | [15] | [16] | [17] | [18]

CC1=C(C(=O)O)N2C(=O)[C@@H](NC(=O)[C@H](N)c3ccc(O)cc3)[C@H]2SC1
inactive: [1] | [2] | [3] | [4] | [5] | [6] | [7] | [8] | [9] | [10] | [11] | [19] | [14] | [15] | [16] | [17] | [18]

CCC(C)NC(N)=O (stereo unspecified)
inactive: [1] | [2] | [3] | [4] | [5] | [6] | [7] | [8] | [9] | [20] | [12] | [13] | [14] | [15] | [16] | [17] | [18]

CCc1ccc(C=O)cc1
inactive: [1] | [2] | [3] | [4] | [5] | [6] | [7] | [8] | [9] | [11] | [20] | [14] | [15] | [16] | [17] | [18]

c1ccc2c(c1)ccc1c3ccccc3ccc21
inactive: [1] | [2] | [3] | [4] | [5] | [6] | [7] | [8] | [9] | [11] | [20] | [15] | [16] | [17] | [18]

CCCOC(OCCC)OCCC
inactive: [1] | [2] | [3] | [4] | [5] | [6] | [7] | [8] | [9] | [11] | [20] | [14] | [15] | [16] | [17] | [18]

O=C(O)c1cc(Cl)cc([N+](=O)[O-])c1Cl
inactive: [1] | [2] | [3] | [4] | [5] | [6] | [7] | [8] | [9] | [11] | [20] | [12] | [14] | [15] | [16] | [17] | [18]

OC[C@H](Cc1cccc(O)c1)[C@H](CO)Cc1cccc(O)c1
inactive: [1] | [2] | [3] | [4] | [5] | [6] | [7] | [8] | [9] | [11] | [20] | [14] | [15] | [16] | [18]
